# A selection: hits, their analogues and other compounds. The true share with any hit is near 1.2%.
# p97 inhibitor: human p97 ATPase inhibition | recombinant p97 ATPase, Kinase-Glo ATP luminescence, 3 h | P55072 | inhibition, % at 8 µM | 220,000 tested, 0.42% active; in the data active = inhibition above about 15%;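 note: 0% = DMSO vehicle and 100% = wells lacking enzyme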
# Furin inhibitor: inhibitors of human furin; purified furin, fluorogenic substrate cleavage; inhibition, % at 20 µM or 30 µM; 220,000 tested, 0.061% active; P09958; in the data active = inhibition above about 25%
# FAS TE block: inhibitors of human fatty acid synthase thioesterase domain. recombinant FAS-TE, OMFH fluorogenic substrate, fluorescence endpoint. AID 602261. inhibition, % at 15 µM. 360,000 tested, 0.67% active;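 active = compounds whose normalised, plate-corrected inhibition of enzyme fluorescence in the single-dose primary screen is 50% or more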;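 note: 0% = DMSO with enzyme and 100% = substrate without enzyme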
# SUMO HTRF inh: blocks human SUMOylation mediated by UBC9; P63279; HTRF SUMOylation assay, SAE1/SAE2 + UBC9, in vitro; inhibition, % at 35 µM; 290,000 tested, 0.36% active; AID 2006; in the data active = inhibition above about 50%, passing the limit was not always enough
# PKD1 inh: PKD1 (human) kinase inhibition; Q15139; PKD1 kinase fluorescence polarization assay; inhibition, % (test concentration not listed); 200,000 tested, 0.056% active; AID 797; in the data active = inhibition above about 50%
# DTT redox prof: compounds producing H2O2 with reducing agent – biochemical, NIH compound library profiling, artefact control for MLSCN library redox annotation, primary screen | DTT-dependent redox cycling H2O2, phenol red/HRP absorbance; 100% = 100 µM peroxide control, 0% = buffer | activation, % at 10 µM | 200,000 tested, 0.03% active | AID 878;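 active = activation of at least 50% relative to the plate's high and low controls in the primary single-dose screen; inactive = activation below 50%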;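 note: compound incubated with DTT at 0.8 mM final as the reducing agent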
# FAS-TE inh conf: confirmation of human fatty acid synthase thioesterase inhibitors; shares compounds with FAS TE block; recombinant FAS-TE, OMFH fluorogenic substrate, fluorescence; inhibition, % at 15 µM; 2,300 tested, 45% active;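 active = compounds inhibiting the enzyme by at least 50% at 15 µM in any one of the replicates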;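 note: 0% = enzyme with DMSO only and 100% = wells lacking enzyme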
# The depositor's hits bear a star; . = no result given.
SMILES,p97 inhibitor,Furin inhibitor,FAS TE block,SUMO HTRF inh,PKD1 inh,DTT redox prof,FAS-TE inh conf
CCOc1ccc(-c2ccc(NS(=O)(=O)c3cc([N+](=O)[O-])c(C)c([N+](=O)[O-])c3)cc2)nn1,.,.,83.5*,19.4,.,.,83.4*
CCN(CC)C(=O)C1=C(C)N(Cc2ccc(C(C)(C)C)cc2)C(=O)C(CC(=O)NC(c2ccccc2)c2ccccc2)C1 (configuration not stated),.,.,13.8,.,.,.,.
COc1ccccc1NS(=O)(=O)c1ccc(N/N=C/C=C/c2ccccc2[N+](=O)[O-])c([N+](=O)[O-])c1,0.3,9.9,60.6*,14.5,1.1,-1.1,-0.4
CCOC(=O)C1CCN(c2nc3c(C)cccn3c(=O)c2/C=C(\C#N)S(=O)(=O)c2ccccc2)CC1,10.4,4.1,64.8*,7.8,.,.,5.2
COc1ccc(CCNC(=O)CCNC(=O)c2ccc([N+](=O)[O-])cc2)cc1,.,.,42.6,6.8,.,.,.
Cc1cccc(C)c1N1CCN(C(c2ccnc3ccccc23)c2nnnn2-c2ccc3c(c2)OCCO3)CC1 (configuration not stated),.,.,79.4*,.,.,.,2.1
COCCN1C(=O)CCC1(C)c1nnnn1-c1c(C)cccc1C (configuration not stated),.,.,-7.9,.,.,.,.
COc1cc(OC)cc(C2=Cc3ccccc3C(CC(C)=O)N2c2ccc(C#CC3(N)CCCCC3)cc2)c1 (configuration not stated),.,.,9.8,.,.,.,.
O=C1c2cc(Cl)ccc2OC2(CCNCC2)C12CC(c1ccc(Cl)cc1)=NO2 (configuration not stated),.,-15.6,-28.1,2.2,.,.,.
COc1ccc(-c2nn(-c3ccccc3)cc2C=O)cc1[N+](=O)[O-],.,.,6.3,1.5,.,.,.
O=C(COC(=O)c1cc([N+](=O)[O-])ccc1N1CCOCC1)NCc1ccc(Cl)cc1Cl,.,.,92.6*,-16.2,.,.,93.1*
Cc1ccc(NS(=O)(=O)N2CCCCC2)cc1,.,.,-3.0,.,.,.,.
COc1cccc(NC(=O)CN2C(=O)CSc3ccc(S(=O)(=O)N4CCCCC4)cc32)c1,.,.,53.3*,.,.,.,65.8*
NC(=O)c1ccc(C(F)(F)F)n(Cc2c(Cl)cccc2Cl)c1=O,-3.9,-15.6,50.5*,-1.1,-1.3,-3.6,40.9
COC(=O)c1c(NC(=O)c2ccc([N+](=O)[O-])o2)sc2c1CCN(C(C)C)C2,.,.,8.2,9.9,.,.,.
CCNC(=O)CC1C(=O)N(c2ccc(C)cc2)C(=O)N1CCC(C)C (configuration not stated),.,.,-5.3,-6.3,.,.,.
Cc1cccn2c(=O)c(/C=C(\C#N)S(=O)(=O)c3ccccc3)c(N3CCN(C)CC3)nc12,0.6,-22.6,7.4,30.7,9.6,2.4,.
COc1ccc(-n2c(SCc3ccc([N+](=O)[O-])cc3)nnc2-c2ccccc2)cc1,6.2,-14.1,56.0*,-3.8,-10.8,0.4,51.1*
COc1ccc(-c2[nH]ncc2/C=N\NC(=O)c2ccc(Br)o2)cc1OC,.,.,-6.4,4.0,.,.,.
COc1ccc(CCN(C)c2ccc(S(=O)(=O)N3CCCC3)cn2)cc1OC,2.1,-12.7,2.7,19.1,-4.5,-1.6,.
CC(C)(C)c1ccc(/C=N/Nc2ccc(C(=O)O)cc2)cc1,-0.7,-9.6,63.9*,1.9,2.3,-0.1,76.5*
O=c1oc(-c2ccccc2F)nc2scc(-c3ccccc3)c12,12.3,-18.0,85.6*,9.4,.,.,36.5*
CNC(=O)c1ccccc1Sc1ccccc1C#N,4.6,-27.7,-1.6,0.3,-2.5,0.1,.
Cc1ccc2c(C)nc(N/C(N)=N/S(=O)(=O)c3ccc([N+](=O)[O-])cc3)nc2c1,3.3,-21.5,52.2*,-7.1,1.1,0.6,58.4*
Cc1ccc([N+](=O)[O-])cc1NC(=O)CCSc1ccc(Cl)cc1,-0.3,-14.5,66.2*,-9.4,1.6,2.1,62.2*
O=C(Nc1cccc(C(=O)N2CCOCC2)c1)C1CC1,.,.,-11.4,.,.,.,.
O=C(c1cc(COc2cccc(C(F)(F)F)c2)on1)N1C[C@@H]2CCC[C@H]1C2,.,.,56.2*,-7.3,.,.,24.5*

# Assay outcomes deposited in PubChem by several laboratories.
